The source made the active and inactive calls. Unless noted, the rule behind the calls is not given here.
Legend:
[1] = anti-His antibody binders, primary screen, artefact control for SMM control protein annotation, biochemical, small-molecule microarray, 635 nm fluorescence (AID 1128); conditions: anti-His Alexa647 antibody binding, higher = more signal;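 note: score merges feature fluorescence with signal-to-noise for each printed compound spot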
[2] = test system: Human papillomavirus type 1a E7 protein (residues 1-88); experiment: HPV1a E7 small-molecule binders, primary screen, biochemical, small-molecule microarray, residues 1-88, 635 nm (AID 1129); conditions: small-molecule microarray binding, fluorescence 635 nm; higher = more signal
[3] = molecular target: Focal adhesion kinase 1 (Homo sapiens) (UniProt Q05397); experiment: small-molecule microarray binders of FAK, primary screen, biochemical, 635/667 nm fluorescence, BSA, DTT (AID 1130); conditions: PTK2 binding, 635 nm fluorescence, higher = more signal;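 note: composite of spot emission at 667 nm and signal to noise over triplicate slides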
Focal adhesion kinase 1 (Homo sapiens), sequence (Q05397 whole entry, looked up): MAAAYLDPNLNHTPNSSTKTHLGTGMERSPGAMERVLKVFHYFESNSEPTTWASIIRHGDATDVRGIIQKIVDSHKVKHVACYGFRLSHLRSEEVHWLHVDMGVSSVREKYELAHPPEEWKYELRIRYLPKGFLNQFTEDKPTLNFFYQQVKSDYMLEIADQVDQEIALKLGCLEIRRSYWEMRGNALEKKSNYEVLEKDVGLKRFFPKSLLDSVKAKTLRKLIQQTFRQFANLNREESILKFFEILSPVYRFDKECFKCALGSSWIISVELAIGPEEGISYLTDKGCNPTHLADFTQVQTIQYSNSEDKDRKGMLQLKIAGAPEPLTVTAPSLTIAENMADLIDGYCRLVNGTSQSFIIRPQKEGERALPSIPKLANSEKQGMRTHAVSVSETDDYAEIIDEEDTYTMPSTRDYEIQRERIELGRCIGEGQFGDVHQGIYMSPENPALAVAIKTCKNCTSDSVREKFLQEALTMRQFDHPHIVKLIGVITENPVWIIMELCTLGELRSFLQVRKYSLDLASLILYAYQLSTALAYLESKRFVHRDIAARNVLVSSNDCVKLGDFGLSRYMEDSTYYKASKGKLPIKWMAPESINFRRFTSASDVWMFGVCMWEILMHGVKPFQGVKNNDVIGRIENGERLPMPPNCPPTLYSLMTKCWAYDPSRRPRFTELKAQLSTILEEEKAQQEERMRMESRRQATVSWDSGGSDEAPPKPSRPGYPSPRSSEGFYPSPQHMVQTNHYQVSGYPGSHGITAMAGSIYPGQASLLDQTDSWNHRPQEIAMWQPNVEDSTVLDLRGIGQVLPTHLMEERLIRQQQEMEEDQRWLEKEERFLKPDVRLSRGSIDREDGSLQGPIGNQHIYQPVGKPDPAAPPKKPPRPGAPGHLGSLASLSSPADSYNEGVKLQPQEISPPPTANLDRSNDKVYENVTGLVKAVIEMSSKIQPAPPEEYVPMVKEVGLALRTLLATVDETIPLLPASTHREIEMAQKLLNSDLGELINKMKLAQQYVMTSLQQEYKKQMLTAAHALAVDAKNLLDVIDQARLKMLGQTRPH

[4] = test system: Fibrinogen (Alexa647-labelled); experiment: fibrinogen binders on compound microarrays, profiling panel, artefact control for SMM control-protein annotation, biochemical, small-molecule microarray, 635/667 nm fluorescence (AID 1131); conditions: fibrinogen-A647 binding fluorescence, higher = more signal;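 note: z-score merges 667 nm fluorescence with per-spot signal-to-noise over triplicate slides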
[5] = molecular target: Follistatin (Homo sapiens) (UniProt P19883); experiment: follistatin binders on small-molecule microarrays, primary screen, biochemical, small-molecule microarray, 635/667 nm fluorescence (AID 1132); conditions: FST binding, 635 nm fluorescence, higher = more signal
Follistatin (Homo sapiens), sequence (P19883 whole entry, looked up): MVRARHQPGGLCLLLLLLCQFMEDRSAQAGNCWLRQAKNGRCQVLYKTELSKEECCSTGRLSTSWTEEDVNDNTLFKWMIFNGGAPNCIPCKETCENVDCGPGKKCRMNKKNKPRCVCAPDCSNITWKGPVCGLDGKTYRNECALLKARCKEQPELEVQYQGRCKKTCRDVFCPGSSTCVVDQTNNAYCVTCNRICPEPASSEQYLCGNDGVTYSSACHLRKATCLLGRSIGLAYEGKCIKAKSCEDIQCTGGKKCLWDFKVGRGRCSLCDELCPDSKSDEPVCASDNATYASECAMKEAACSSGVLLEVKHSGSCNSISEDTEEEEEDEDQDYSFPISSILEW

[6] = molecular target: Fibroblast growth factor 2 (Homo sapiens) (UniProt P09038); experiment: FGF2 binders on small-molecule microarrays, primary screen, biochemical, small-molecule microarray, 635/667 nm fluorescence (AID 1133); conditions: small-molecule microarray binding, FGF2, fluorescence 635/667; higher = more signal
Fibroblast growth factor 2 (Homo sapiens), sequence (P09038 whole entry, looked up): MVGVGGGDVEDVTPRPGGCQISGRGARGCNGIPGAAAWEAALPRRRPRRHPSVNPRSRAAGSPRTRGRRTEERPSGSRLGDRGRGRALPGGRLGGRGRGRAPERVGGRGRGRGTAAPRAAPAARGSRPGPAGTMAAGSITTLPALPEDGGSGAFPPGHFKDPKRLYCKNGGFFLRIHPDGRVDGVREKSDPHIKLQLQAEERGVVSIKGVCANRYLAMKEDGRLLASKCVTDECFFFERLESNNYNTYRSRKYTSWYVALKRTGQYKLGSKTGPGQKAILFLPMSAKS

[7] = mitochondrial membrane potential change in A549 cells, profiling panel, cell-based, JC-1 fluorescence, basal, 24 h, 100 nL (AID 1138); conditions: higher = more signal;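 note: A549 lung adenocarcinoma cells under basal conditions with no added stimulus; test concentration not given here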
[8] = test system: Lefty1; experiment: Lefty1 binders on small-molecule microarrays, primary screen, biochemical, small-molecule microarray, 635/667 nm fluorescence (AID 1139); conditions: small-molecule microarray binding, fluorescence 635/667; higher = more signal
[9] = test system: wheat germ agglutinin (Triticum aestivum), Alexa647-labelled; experiment: wheat germ agglutinin binders on compound microarrays, profiling panel, artefact control for SMM control-protein annotation, biochemical, small-molecule microarray, 635/667 nm fluorescence (AID 1140); conditions: WGA-A647 binding, 635 nm fluorescence, higher = more signal;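 note: score merges 667 nm feature emission with signal to noise over triplicate slides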
[10] = molecular target: Luciferin 4-monooxygenase (Photinus pyralis) (UniProt P08659); experiment: firefly luciferase enzyme inhibitors, primary screen, biochemical, luminescence, purified enzyme, 2006 set (AID 1141); conditions: SteadyGlo luminescence, 30 min, higher = more signal, called active from +8 up or from −8 down;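 note: cell-free assay with purified firefly luciferase at 100 ng per well in PBS; test concentration not given here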
Luciferin 4-monooxygenase (Photinus pyralis), sequence (P08659 whole entry, looked up): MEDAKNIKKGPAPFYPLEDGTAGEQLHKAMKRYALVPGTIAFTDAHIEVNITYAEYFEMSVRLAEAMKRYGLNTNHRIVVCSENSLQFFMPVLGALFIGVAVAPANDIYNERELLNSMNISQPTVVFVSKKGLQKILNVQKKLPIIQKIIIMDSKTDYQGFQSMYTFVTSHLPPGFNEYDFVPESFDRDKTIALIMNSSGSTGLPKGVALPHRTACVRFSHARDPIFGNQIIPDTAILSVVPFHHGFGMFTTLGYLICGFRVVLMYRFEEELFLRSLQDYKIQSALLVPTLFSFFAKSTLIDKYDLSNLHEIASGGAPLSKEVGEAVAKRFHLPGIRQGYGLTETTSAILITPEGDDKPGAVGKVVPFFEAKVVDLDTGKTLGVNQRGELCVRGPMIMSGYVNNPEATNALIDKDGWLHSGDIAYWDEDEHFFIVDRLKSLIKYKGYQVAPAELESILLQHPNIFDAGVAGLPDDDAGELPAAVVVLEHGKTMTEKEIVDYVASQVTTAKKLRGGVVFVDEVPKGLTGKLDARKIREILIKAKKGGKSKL

[11] = test system: Wnt5a (protein binding on small-molecule microarray); experiment: Wnt5a binders on small-molecule microarray, primary screen, biophysical, 635/667 nm fluorescence (AID 1142); conditions: 635 nm fluorescence, higher = more signal;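 note: fluorescence read at 667 nm with signal to noise per printed feature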
[12] = cell viability in Huh7 cells, primary screen, cytotoxicity control for HCV replication inhibitor project, CellTiter-Glo luminescence, basal, 48 h (AID 1143); conditions: Huh7 HCV replicon, higher = more signal, called active from +8 up or from −8 down;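 note: Huh7 hepatoma cells carrying a hepatitis C replication reporter with no stimulus; test concentration not given here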
[13] = P. aeruginosa biofilm formation inhibitors, primary screen, PAO1 strain, BacTiter-Glo luminescence, LB-PBS (AID 1144); conditions: 12 h, higher = more signal
[14] = CREB reporter modulators without forskolin, primary screen, cell-based, PC12, CRE-LacZ reporter, unstimulated (AID 1145); conditions: no forskolin, luminescence, 4.5 h, higher = more signal, called active from +8 up or from −8 down
[15] = CREB reporter modulators under forskolin, primary screen, cell-based, PC12, CRE-LacZ reporter, forskolin-stimulated (AID 1146); conditions: luminescence, 4.5 h, higher = more signal, called active from +8 up or from −8 down;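 note: PC12 cells with 6xCRE LacZ reporter stimulated by forskolin 10 µM; beta-galactosidase reporter signal reflecting CREB driven transcription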
[16] = molecular target: Streptavidin (Streptomyces avidinii) (UniProt P22629); experiment: streptavidin binders on small-molecule microarray, primary screen, artefact control for SMM compound annotation, biophysical, 635/667 nm fluorescence (AID 1147); conditions: streptavidin binding, higher = more signal;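 note: signal reflects streptavidin binding to arrayed compounds as a control protein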
Streptavidin (Streptomyces avidinii), sequence (P22629 whole entry, looked up): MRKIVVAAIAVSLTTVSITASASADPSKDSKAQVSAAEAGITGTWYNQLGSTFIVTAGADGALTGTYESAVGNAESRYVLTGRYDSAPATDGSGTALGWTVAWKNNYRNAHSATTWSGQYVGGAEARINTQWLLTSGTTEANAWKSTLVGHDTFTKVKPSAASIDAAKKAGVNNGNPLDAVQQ

[17] = small-molecule binders of probe aInhba, primary screen, biochemical, small-molecule microarray, 635/667 nm fluorescence (AID 1148); conditions: higher = more signal;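 note: score merges 667nm spot fluorescence with signal-to-noise for antibody binding to printed compounds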
[18] = molecular target: Torsin-1A (Homo sapiens) (UniProt O14656); experiment: torsin A binders from cell lysate, primary screen, small-molecule microarray, wild-type, 635/667 nm (AID 1149); conditions: COS7 hTOR1A-WT lysate, 635 nm fluorescence, higher = more signal
Torsin-1A (Homo sapiens), sequence (O14656 whole entry, looked up): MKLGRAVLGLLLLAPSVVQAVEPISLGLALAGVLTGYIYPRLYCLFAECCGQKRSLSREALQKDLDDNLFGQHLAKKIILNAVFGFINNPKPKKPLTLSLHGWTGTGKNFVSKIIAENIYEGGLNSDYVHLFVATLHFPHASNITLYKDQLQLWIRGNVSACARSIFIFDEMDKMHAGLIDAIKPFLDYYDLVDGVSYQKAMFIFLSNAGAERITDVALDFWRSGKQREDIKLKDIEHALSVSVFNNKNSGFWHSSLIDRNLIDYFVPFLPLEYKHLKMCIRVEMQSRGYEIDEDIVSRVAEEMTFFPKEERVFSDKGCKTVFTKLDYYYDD

[19] = molecular target: Torsin-1A (Homo sapiens) (UniProt O14656); experiment: small-molecule binders of mutant TOR1A in lysate, primary screen, cell lysate, small-molecule microarray, COS7 lysate, 635/667 nm fluorescence (AID 1150); conditions: COS7 hTOR1A mutant lysate, 635 nm fluorescence, higher = more signal;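 note: score pools 667 nm emission and signal to noise measuring lysate protein binding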
[20] = test system: Sonic hedgehog protein (Shh); experiment: small-molecule binders of Shh protein, primary screen, biochemical, small-molecule microarray, 635/667 nm fluorescence (AID 1151); conditions: small-molecule microarray binding, 635 nm fluorescence; higher = more signal;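 note: Shh protein binding to compounds spotted on small-molecule microarray slides; score combines spot fluorescence intensity with signal-to-noise across triplicate slides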

Structure (SMILES) | composite z-score [1] | composite z-score [2] | composite z-score [3] | composite z-score [4] | composite z-score [5] | composite z-score [6] | z-score [7] | composite z-score [8] | composite z-score [9] | z-score [10] | composite z-score [11] | z-score [12] | z-score [13] | z-score [14] | z-score [15] | composite z-score [16] | composite z-score [17] | composite z-score [18] | composite z-score [19] | composite z-score [20]
CN1C(=O)[C@]2(CCC(=O)OC(C)(C)C)N=C(c3ccc(OCCCO)cc3)O[C@@H]2c2ccccc21 | 1.2 | 1.23 | 0.488 | 0.95 | 1.44 | 1.55 | 1.85 | 0.853 | 0.182 | -2.79 (inactive) | 0.935 | -4.74 (inactive) | -0.598 (inactive) | 1.41 (inactive) | -0.572 (inactive) | -0.201 | 0.134 | 0.112 | 0.401 | 2.11
CO[C@H]1O[C@H](CO)[C@@H](OC(=O)Nc2ccc(C(F)(F)F)cc2)[C@H](OC(=O)Nc2ccccc2-c2ccccc2)[C@@H]1OC(=O)Nc1ccccc1-c1ccccc1 | 2.01 | 1.1 | 0.799 | 0.911 | 1.3 | 0.697 | 0.284 | 1.08 | 1.04 | 0.798 (inactive) | 0.229 | -4.02 (inactive) | 0.821 (inactive) | 0.148 (inactive) | 0.892 (inactive) | 1.02 | 0.228 | 0.363 | 0.979 | 1.34
COc1ccc([Si](C)(C)[C@H]2[C@H](CCn3cc([C@H](O)c4ccccc4)nn3)O[C@@]3(C(=O)N(C)c4c(Br)cc(C)cc43)[C@@H]2C)cc1 | 0.523 | -0.212 | -0.472 | -0.496 | 1.5 | 1.87 | 0.134 | 1.37 | 0.343 | -0.877 (inactive) | -0.0472 | -4.01 (inactive) | -0.23 (inactive) | 7.95 (inactive) | -1.66 (inactive) | -0.124 | -0.208 | 0.877 | 0.19 | 0.964
C=CCC(OC(C)=O)[C@@H]1[C@@H](N(Cc2cc3ccccc3o2)C(=O)c2ccc(-c3ccccc3)cc2)c2cc(OCCCO)ccc2N1C(=O)c1ccc2ccccc2n1 (stereo not given in full) | -0.492 | -1.42 | 0.202 | -0.858 | 0.313 | -0.171 | 1.71 | -0.194 | -0.0535 | -0.847 (inactive) | -0.202 | 0.214 (inactive) | -0.115 (inactive) | 2.46 (inactive) | -0.531 (inactive) | 0.378 | 0.0228 | 0.179 | 0.165 | 0.135
CC(C)CNC(=O)[C@@H]1c2ccccc2C(=O)N(C(C)C)[C@H]1c1ccc(CO)cc1 | -0.306 | -0.341 | -0.155 | -1.18 | 0.659 | 0.427 | 0.484 | -0.481 | 0.775 | -0.207 (inactive) | 0.0274 | -1.93 (inactive) | -0.753 (inactive) | -0.179 (inactive) | -0.739 (inactive) | -1.16 | -0.0986 | 1.13 | 0.0411 | 0.35
CCOC(=O)C1=CC[C@@H](c2ccc(F)cc2)N(S(=O)(=O)c2ccc(C)cc2)[C@H]1c1ccc([N+](=O)[O-])cc1 | 0.353 | 1.19 | 0.866 | 0.954 | 0.283 | -0.218 | 1.83 | 0.242 | 0.742 | 2.28 (inactive) | 0.0382 | -2.52 (inactive) | -1.24 (inactive) | -1.73 (inactive) | 0.66 (inactive) | 0.812 | 0.0131 | -0.116 | 0.599 | -0.0316
CN(C)CCCC[C@@H]1NC(=O)[C@@H]2C[C@H](C(=O)NCc3ccc(F)cc3)[C@H](c3ccc(O)cc3)N2C1=O | 0.0971 | 0.0709 | -0.103 | 0.348 | 1.45 | 1.91 | 0.0539 | 0.748 | -0.0665 | 0.144 (inactive) | 0.939 | 0.0109 (inactive) | -0.886 (inactive) | 0.557 (inactive) | -0.636 (inactive) | -0.574 | 0.305 | 0.704 | 0.249 | 2.28
CCOC(=O)C1=CC[C@@H](c2ccccc2)N(S(=O)(=O)c2ccc(C)cc2)[C@H]1C#N | 0.806 | 1.2 | 0.721 | 0.986 | -0.33 | -0.162 | -0.604 | -0.565 | 0.517 | -0.227 (inactive) | 0.114 | -1.82 (inactive) | 0.184 (inactive) | -0.48 (inactive) | 3.56 (inactive) | 0.93 | 0.134 | 0.0439 | 0.189 | -0.707
O=C1OCCC=C[C@H]2OC34C=CCN(CCN5CCOCC5)C(=O)[C@H]3N(CCCO)C(=O)[C@@H]4C12 (stereo not given in full) | 0.0466 | -1.11 | -0.251 | -0.0881 | -0.0312 | -1.26 | -0.962 | -0.0933 | -0.458 | -0.552 (inactive) | -0.543 | -2.19 (inactive) | -0.561 (inactive) | -0.354 (inactive) | 1.74 (inactive) | -0.613 | -0.0066 | -1.78 | -1.33 | 0.243
O=C1c2ccccc2[C@](Cc2ccccc2I)(C(=O)O)[C@H](c2ccc(CO)cc2)N1Cc1ccccc1 | 0.729 | 0.0602 | 2.7 | 0.303 | -0.584 | -0.42 | 0.068 | -0.827 | 0.471 | -0.443 (inactive) | 0.303 | -2.39 (inactive) | -0.718 (inactive) | 0.0548 (inactive) | 0.131 (inactive) | 0.201 | 0.0627 | 0.363 | 0.0706 | -0.282

From PubChem BioAssay
